Assay outcomes deposited in PubChem by National Center for Advancing Translational Sciences (NCATS).
HCMV antiviral: blocks human cytomegalovirus replication. HFF cells, HCMV-luciferase reporter, 72 h; hits give low values. activity change, negative = inhibition, % at 57.5 µM. hit rate 4.5% among 410,000. AID 1259415; in the data active means activity change below about -60%; inconclusive means no clear call, values can overlap the other calls; inactive means above about -39%; further: on the % scale 0 is the no-effect control and ±100 the full control effect
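HFF cells seeded 16 h at 37C, treated with compounds, infected with luciferase-reporter HCMV at MOI 1 PFU/cell; luciferase read at 72 h post infection, normalized to buffer-only and Salinomycin controls.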
Pf growth 96h: P. falciparum growth inhibition at 96 hour, primary screen for plastid delayed-death inhibitors | P. falciparum luciferase reporter growth, 96 h | Potency, µM (series often up to 28.7 µM), inactives show top-dose activity change, negative = inhibition, most hits filed as inhibitors | hit rate 6.9% among 320,000 | AID 504834; further: potency means the concentration at half of the fitted maximal effect; on the % scale 0 is the no-effect control and ±100 the full control effect
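Plates of compound plus infected erythrocytes (2% hematocrit, 0.05% parasitemia final) incubate 96 hours, 37 C, 5% CO2. Detection reagent added; reduced luminescence from the parasites' luciferase reporter flags inhibition.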
Cycloheximide cs: counter-screen hit for Shiga toxin inhibitors, cycloheximide | cell reporter, cycloheximide protein synthesis inhibition counterscreen | max response, % | hit rate 12% among 300,000 | AID 2314; in the data active means max response mostly above about 13%, no sharp cut-off; inactive means mostly below about 14%; further: read at 38.3 µM for the half of the compounds with a filed dose; 0% is about no effect
Pf growth 48h: P. falciparum growth inhibition at 48 hours (one generation) | AID 504832 | Potency, µM (series often up to 28.7 µM), for inactives: top-dose activity change, negative = inhibition, most hits filed as inhibitors | hit rate 5.9% among 310,000 | P. falciparum luciferase growth in erythrocytes, 48 h; further: potency means the concentration at half of the fitted maximal effect; on the % scale 0 is the no-effect control and ±100 the full control effect
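Luciferase-expressing parasites in RBCs, 2% Hct / 0.1% parasitemia final; RPMI 1640 + 0.5% Albumax; 37 C, 5% CO2, one generation; luminescence read-out, lower signal = inhibition.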
Shiga inhibitor: blocks Shiga toxin action in Vero cells | Vero cells, Shiga toxin protein synthesis inhibition reporter | inhibition, % at 38.7 µM | hit rate 9.2% among 290,000 | AID 2315; in the data active means inhibition mostly above about 28%, no sharp cut-off; inactive means mostly below about 43%; further: 0% is about no effect
HCV inhibitor: blocks hepatitis C virus; Huh7.5.1 HCVcc-Cre infection, luciferase reporter, 44 h; Potency, µM (highest dose often 41.8 µM), for the others: at the top dose activity change, negative = inhibition, hits mostly inhibitors; hit rate 3.4% among 340,000; further: potency means the concentration at half of the fitted maximal effect; on the % scale 0 is the no-effect control and ±100 the full control effect
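A cell-based infection assay in which seeded cells (1,000 per well) receive test compound after 4 h, are inoculated with HCVcc-Cre at approximately 0.5 moi, and are incubated 44 h before luminescence detection.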
Numbers without * were called inactive; u = inconclusive; x = no result given; + = active, no number. In the library only some 21% were active in any assay of this set; here they are far more common. Unless noted, the call rests on the fitted dose curve; in most records, active means well fitted inhibition curve with a large enough effect; inconclusive means small, poorly fitted or top-dose-only effect, or another doubt; inactive means no such curve, though single readings can be large or run the other way.

SMILES	HCMV antiviral	Pf growth 96h	Cycloheximide cs	Pf growth 48h	Shiga inhibitor	HCV inhibitor
O=C(CN1C(=O)/C(=C/c2ccccc2F)SC1=S)NC1C=CS(=O)(=O)C1 (centres undefined)	u	4%	-1	-1%	-5	-6%
COC(=O)c1sccc1S(=O)(=O)N(CC(=O)NCc1ccccc1)c1ccc(C)c(C)c1	1	x	x	x	x	x
COc1ccc(NC(=O)c2cc(F)cc(F)c2)cc1S(=O)(=O)N1CCCCC1	u	x	x	x	x	10µM*
CCc1ccc(NC(=O)c2onc(C)c2Cl)cc1	240	25%	59*	x	56*	2%
Cc1sc2nc(CN3CCN(c4ccc(O)cc4)CC3)[nH]c(=O)c2c1C	-27	12µM*	1	u	5	-6%
Cc1ccccc1OCC(O)CN (centres undefined)	-21	x	6	16%	8	18%
CCCCn1c(Nc2ccccc2)nc2ccccc21	22	u	-4	x	-21	-9%
Cc1cc([N+](=O)[O-])ccc1NC(=O)/C=C/c1cccs1	58	-23%	42*	103%	59*	u
CCOC(=O)c1ccc(NC(=S)NC2CCCC2)cc1	u	u	22*	19%	+	-20%
Cc1cc(C)nc(NS(=O)(=O)c2ccc(NC(=O)CN3C(=O)c4ccccc4C3=O)cc2)n1	-40	x	-2	8%	5	10%
O=c1oc(-c2ccccc2)nc2sc3c(c12)CCC3	-9	20%	70*	5%	70*	6%
O=C1Nc2ccccc2/C1=C\C(=O)c1ccccc1	-30	4%	12	10%	21	17%
CCN(CC)S(=O)(=O)c1ccc(N2CCCC2)c(NC(=O)c2ccccc2OC)c1	-36	10µM*	2	u	2	-23%
CC(=O)Nc1ccc(S(=O)(=O)N2CCC(c3nc4ccccc4[nH]3)CC2)cc1	x	x	1	8.3µM*	9	-4%
COc1cc2c(cc1OC)C(C(C(=O)N(CCc1ccc(OC)c(OC)c1OC)CCc1ccc(OC)c(OC)c1OC)c1ccccc1)=NCC2 (centres undefined)	x	1.5µM*	11	1.3µM*	18	x
O=C(Nc1scc(-c2ccccc2)c1C(=O)O)c1ccccc1Cl	86	21%	10	26%	-7	1%
Nc1nc2ccc(C(=O)Nc3ccc(N4CCOCC4)cc3)cc2s1	-23	x	x	x	x	u
Cc1ccc(NC(=O)c2ccccc2F)c(NC(=O)c2ccccc2F)c1	66	x	x	x	x	-24%
N#Cc1ccccc1S(=O)(=O)N1CCN(S(=O)(=O)c2ccc(Br)c(C(=O)O)c2)CC1	26	u	1	-21%	-6	18%
O=C(NC(=S)Nc1nc(-c2ccc(Br)cc2)cs1)c1cccnc1	7	u	1	13%	-7	u
COc1ccc(N=c2sc3ccccc3n2C)cc1	31	x	41*	232%	50	-26%
COc1ccccc1Cc1c(-c2ccc(C)cc2)nc2ccc(C)cn12	26	x	x	x	x	x
Cc1cc(O)c2/c(=N\N)c(-c3csc(C)n3)coc2c1	-36	107%	-3	-11%	-6	5%
Oc1cc(NCc2cccnc2)ccc1-c1nc2ccccc2o1	19	x	53*	-32%	84*	u
COc1cccc(NC(=O)N2CCC(n3nnc4ccccc43)CC2)c1	22	1%	-4	-19%	22	-8%
CN1C(=O)N(CC(=O)N2CCN(c3ccccc3F)CC2)C(=O)C12CCCCC2	18	28%	x	u	x	5%
Cc1cccc(C(=O)NNC(=O)C23CC4CC(CC(C4)C2)C3)c1O	15	-14%	14*	9%	82	-2%
O=C(O)CC/C(=N\NC(=O)c1ccccc1)c1cccs1	-14	12%	49*	26%	109*	23%
O=C(O)c1cccc(NC(=O)c2cc(NC(=O)c3ccccc3)cc(NC(=O)c3ccccc3)c2)c1	-3	8.3µM*	-5	40%	-11	3%
CCCCNC(=O)c1cc(-c2ccc(OC)cc2)on1	105	u	52*	130%	194*	-1%
